# From PubChem BioAssay (NCATS)
# Results filed as inconclusive are left out. Entries that show only a call come without a potency. Activity calls are given as the source filed them. Calls come from the whole dose curve; as a rule, active = well fitted curve in the direction sought with a large enough effect; inconclusive = small, poorly fitted or top-dose-only effect, or another doubt; inactive = no such curve, though single readings can be large; an effect the other way counts as inactive or inconclusive.
# How the values were obtained:
# [1] = target: Aldehyde dehydrogenase, mitochondrial (Homo sapiens) (UniProt P05091); experiment: qHTS for Inhibitors of the Aldehyde Dehydrogenase Family (ALDH2) Primary screen (AID 2061308); note: nearly all actives have a fitted effect of over 55% in size
# [2] = target: Retinaldehyde dehydrogenase 3 (Homo sapiens) (UniProt P47895); experiment: qHTS for Inhibitors of the Aldehyde Dehydrogenase Family (ALDH1A3) Primary screen (AID 2061315)
SMILES,Potency [1],Potency [2]
Fc1cccc(CNc2ncnc3ccc(-c4cccc(Cl)c4)cc23)c1,inactive,inactive
O=C(O)CNc1cccc(-c2nn3c(=O)cc(N4CCNCC4)nc3s2)c1,inactive,inactive
CC/C=C/CC1=C(CCCCC(CCC(=O)O)OC(C)=O)CCC1=O (stereo not drawn),inactive,inactive
COc1ccc(C2Nc3ccccc3C(=O)N2CCO)cc1COc1c(C)cc(NC(C)=O)cc1C (stereo not drawn),inactive,inactive
COc1cccc(CNc2ccc(S(=O)(=O)Nc3cnc4ccccc4c3)cc2)c1O,inactive,inactive
O=C1CCc2cc(S(=O)(=O)Nc3ccc4c(c3)OCCO4)ccc2N1,inactive,inactive
CCCn1c(C)nc2c(N(CCOC)CCOC)nc(C)nc21,inactive,inactive
Cc1nnc(-c2cnn(C)c2N)n1CCCn1cccc1,inactive,inactive
Cc1cccc(-c2csc3ncnc(Sc4nnnn4C)c23)c1,inactive,inactive
Cc1cc(NS(=O)(=O)c2ccc(NC(=O)Cc3cccc4ccccc34)cc2)no1,inactive,inactive
CC(C)(C)CNc1ncnc2ccc(-c3ccc(C(=O)O)o3)cc12,inactive,inactive
COc1ccc(CCNC(=O)Cn2nc(-c3ccc(C)cc3)ccc2=O)cc1OC,inactive,inactive
COc1ccc(Oc2c(Cl)cnn(-c3cc(C)cc(C)c3)c2=O)cc1,inactive,inactive
CC(=O)Nn1c(C)nc2sc3c(c2c1=O)CCNC3,inactive,inactive
